# Most compounds without a hit are left out; they make up all but 0.99% or so of the library.
# SARS PLP yeast – SARS-CoV PLP inhibition in yeast; S. cerevisiae expressing SARS-CoV PLpro, growth rescue; Potency, µM (highest dose often 32.9 µM), for inactives: at the top dose activity, positive = growth rescue, actives largely listed as activators; hit rate 0.19% among 330,000; AID 485353; also: potency is read from the fitted curve at half-maximal effect; 0% is about no effect; nearly all actives have a fitted effect of over 55% in size
# NS1 inh – inhibitors of influenza NS1 protein function; hit rate 0.4% among 270,000; Potency, µM (highest dose often 46.1 µM), inactives show top-dose activity, positive = more growth; also: potency is read from the fitted curve at half-maximal effect; actives are rising curves; nearly all actives have a fitted effect of over 50% in size
#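 Read-out: OD600 growth recovery of NS1-expressing budding yeast. Cells grown overnight at 30C in -URA glucose medium, washed, resuspended and diluted 1:100 in 2% galactose assay medium, pH 6.0. Same strain lacking NS1 served as positive control.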
# AmpC detergent – blocks E. coli AmpC beta-lactamase in detergent assay; P00811; AmpC hydrolysis of nitrocefin, absorbance 480 nm, 0.01% Triton; Potency, µM (top dose mostly 114 µM), for the others: at the highest dose activity change, negative = inhibition, hits mostly inhibitors; hit rate 0.041% among 370,000; AID 485294; active = well fitted curve in the direction sought with a large enough effect; inconclusive = small, poorly fitted or top-dose-only effect, or another doubt; inactive = no such curve, though single readings can be large; an effect the other way counts as inactive or inconclusive;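 also: potency is read from the fitted curve at half-maximal effect; 0% = no-compound wells and -100% = no-enzyme wells; nearly all actives have a fitted effect of over 25% in size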
# Target sequence (P00811 whole entry, looked up): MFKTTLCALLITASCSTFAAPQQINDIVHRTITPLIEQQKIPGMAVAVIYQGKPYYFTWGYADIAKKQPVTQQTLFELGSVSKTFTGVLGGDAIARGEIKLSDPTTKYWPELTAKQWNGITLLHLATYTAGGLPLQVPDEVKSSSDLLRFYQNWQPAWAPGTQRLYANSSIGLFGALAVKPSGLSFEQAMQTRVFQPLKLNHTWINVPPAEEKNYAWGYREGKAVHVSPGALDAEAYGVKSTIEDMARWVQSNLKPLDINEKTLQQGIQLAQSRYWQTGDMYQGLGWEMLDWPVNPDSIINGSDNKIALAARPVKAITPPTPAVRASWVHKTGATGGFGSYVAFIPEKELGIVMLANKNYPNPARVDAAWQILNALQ
#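 AmpC (5.3 nM in the dispensed reagent) in 20 mM phosphate pH 7.0 with 0.01% (detergent screen) or 0.0001% Triton X-100 was preincubated with compounds for 15 min at room temperature. Nitrocefin was then added from an 800 uM solution, and hydrolysis was followed at 480 nm.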
# AmpC inh no detg – AmpC beta-lactamase inhibition without detergent | P00811 | AmpC nitrocefin hydrolysis, absorbance 480 nm, 0.0001% Triton | Potency, µM (highest dose often 57.1 µM), for the others: at the top dose activity change, negative = inhibition, usual class: inhibitors | hit rate 0.52% among 330,000; active = well fitted curve in the direction sought with a large enough effect; inconclusive = small, poorly fitted or top-dose-only effect, or another doubt; inactive = no such curve, though single readings can be large; an effect the other way counts as inactive or inconclusive;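 also: potency is read from the fitted curve at half-maximal effect; plate controls were no compound for no effect and no enzyme for full effect; nearly all actives have a fitted effect of over 20% in size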
#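 20 mM phosphate pH 7.0 + 0.01% (detergent screen) or 0.0001% Triton X-100; 5.3 nM AmpC reagent; cpd preinc 15 min RT; nitrocefin (800 uM stock) to start; A480 q20 s × 4 min; Activity was normalised to no-enzyme and no-compound control wells.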
# AMA1 RON2 block – AMA1-RON2 (P. falciparum) interaction inhibition; AlphaScreen AMA1-biotinylated RON2 peptide binding; Potency, µM (titrated, usually from 58.2 µM), inactives show at the highest dose activity change, negative = inhibition, usual class: inhibitors; hit rate 0.2% among 360,000; active = well fitted curve in the direction sought with a large enough effect; inconclusive = small, poorly fitted or top-dose-only effect, or another doubt; inactive = no such curve, though single readings can be large; an effect the other way counts as inactive or inconclusive;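 also: potency is read from the fitted curve at half-maximal effect; 0% = vehicle wells and -100% = peptide control; nearly all actives have a fitted effect of over 45% in size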
#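 AMA1 (3D7) with his tag at 25 nM final met compounds first, then biotinylated RON2 peptide at 25 nM; detection used donor plus acceptor beads, 10 µg/mL apiece, read by AlphaScreen after 30 min at room temperature.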
# Flu NS1 inh – influenza NS1 function inhibition validation. shares compounds with NS1 inh. activity change, negative = inhibition, % at 32.9 µM. influenza NS1 function cell assay, 15-point titration. 1,400 tested, under 10 active; also: 0% is about no effect
# PR8 titer – influenza virus titer reduction, NS1 project; virus titer (log TCID50), log10 TCID50 at 5 µM; hit rate 30% among 95; shares compounds with NS1 inh; MDCK infected influenza A/PR/8/34, virus titer TCID50; hits give low values; AID 504647; call rule not given here
# * = called active by the depositor; ? = inconclusive; · = no result shown; [ ] = another dose, or the depositor's remark. Unless noted, calls follow the shape of the full dose curve.
SMILES,SARS PLP yeast,NS1 inh,AmpC detergent,AmpC inh no detg,AMA1 RON2 block,Flu NS1 inh,others
Cc1c(Cl)cnc(NC(=O)COC(=O)c2cccc(S(=O)(=O)N3c4ccccc4CC3C)c2)c1Cl (stereo not given),9%,11µM*,12%,0%,0%,-13,
O=C(/C=C\NCC(=O)c1ccccc1)c1ccc2ccccc2c1,-13%,0%,1%,-44%,8%[11.6 µM],·,
CCOc1cc(/C=N/NC(=O)COc2ccc(Cl)cc2)ccc1OS(=O)(=O)c1ccccc1,22%,2µM*,-1%,-28%,6%,?,PR8 titer=7.7
O=c1cc(N2CCc3ccccc32)[nH]c(=O)n1-c1ccc(Br)cc1,14%,6.3µM*,?,?,0%,22,
CN1C(=O)C(c2nnc(Nc3cccc4ccccc34)s2)C2CC1(C)Oc1ccccc12 (stereo not given),11%,11µM*,-5%,-13%,-22%,-21,
CC(=O)N1CCN(c2ccc(NCc3ccc4c(c3)OCO4)cc2)CC1,-6%,?,2%,84%,1%,·,
Cc1ccc(NC(=O)C(=O)NCC(c2cccnc2)N2CCN(Cc3ccccc3)CC2)cc1C (stereo not given),·,·,6%,·,·,·,
N#CC1=C(S)N(c2ccccc2)C(c2ccc(-c3cc(Cl)ccc3Cl)o2)NC1=O (stereo not given),-1%,17%,-15%,-54%,19%,·,
N[C@@H](Cc1cc(I)c(Oc2cc(I)c(O)c(I)c2)c(I)c1)C(=O)O,·,·,·,·,101%,·,
CN(C)c1ccc(/C=N/NC(=O)c2ccc(CN3C(=O)c4cccc5cccc3c45)cc2)cc1,27%,4.5µM*,-9%,-13%,·,5,
Cc1cc(OCC(=O)N[C@@H](CSCc2ccccc2)C(=O)O)c2c(C)c(C)c(=O)oc2c1,0%,13µM*,-7%,-20%,-5%,?,
Cc1ccc(C)c(N2CCN(C(=O)CCNC(=O)Cn3ccc4ccccc4c3=O)CC2)c1,30%,?,4%,-15%,3%,3,
Fc1ccc(Cn2nnnc2CN2CCC(n3nnc4cc(C(F)(F)F)ccc43)CC2)cc1,1%,5µM*,-11%,-20%,-6%,?,
CCOc1cc(N2CCOCC2)c(OCC)cc1NC(=O)Cc1cccc2ccccc12,17%,13µM*,-2%,38%,-16%,-3,
NC(=O)[C@H](Cc1cc2ccccc2s1)NC(=O)[C@@H]1CC2(CC(c3cccc(NC(=O)[C@@H]4CCC(=O)N4)c3)=NO2)CN1C(=O)/C=C/Sc1ccccc1 (stereo not given in full),-2%,18µM*,-1%,202%,-3%,33,
CC(=O)OC1C2CCCC1C(N1CCCC1)CC2 (stereo not given),11%,?,5%,-6%,2%,0,
O=C(O)c1ccc(Nc2nc3ccccc3c3nncn23)cc1,·,·,14%,·,·,·,
CC1(C)Cc2c(sc3ncnc(NNC(=S)NCc4ccccc4)c23)CO1,1%,11µM*,6%,-45%,76%,-8,
Nc1cc(=O)[nH]n1C1CCN(c2ccccc2)CC1,18%,14µM*,7%,-4%,-18%,27,
O=C1NC(=S)S/C1=C/c1ccc(N2CCOCC2)o1,-8%,7.9µM*,11%,-49%,2%,2,
COC(=O)c1c(C)sc(-c2c(-c3ccc4c(c3)OCCO4)[nH]c3c2c(=O)[nH]c(=O)n3C)c1O,·,·,21%,·,·,·,
COc1ccc(-c2cc3nc(C)c(CCC(=O)NCc4ccccc4Cl)c(C)n3n2)c(OC)c1,·,·,-1%,·,·,·,
CCOC(=O)C1=C(c2ccccc2)N=c2s/c(=C\c3cc(OC)c(OC)c(OC)c3)c(=O)n2C1c1cccs1 (stereo not given),13%,22µM*,4%,-10%,22%,14,
NC(=O)[C@H](Cc1cc2ccccc2s1)NC(=O)[C@@H]1CC2(CC(c3cccc(NC(=O)[C@@H]4CCC(=O)N4)c3)=NO2)CN1C(=O)c1ccccc1 (stereo not given in full),5%,-1%,1%,164%,16%,·,
O=C(Cn1cnc2scc(-c3ccc(Cl)cc3)c2c1=O)N1CCOCC1,0%,?,-6%,43%,0%,-16,
SMILES,SARS PLP yeast,NS1 inh,AmpC detergent,AmpC inh no detg,AMA1 RON2 block,Flu NS1 inh,others
Cc1ccc(/C=[N+](/C)[O-])cc1,-2%,·,?,-12%,18%,·,
CCOc1cc(C(c2c(C)[nH]n(-c3ccccc3)c2=O)c2c(C)[nH]n(-c3ccccc3)c2=O)ccc1O,·,·,-3%,·,·,·,
NC(=O)C1CCN(C(=O)C23CC4CC(CC(C4)C2)C3)CC1,1%,?,?,-5%,-8%,-9,
CC(=O)OC1C2CCC1C(N1CCCCC1)CC2 (stereo not given),2%,·,?,-6%,-9%,·,
O=[N+]([O-])c1ccc2c(c1Nc1ccccc1)=NC1(CCCCC1)N=2,-2%,17%,-10%,-8%,?,·,
CCNc1sc(C(=O)c2cccs2)c(N)c1-c1nc2ccccc2s1,-6%,-9%,-17%,-36%,28%,·,
COc1ccc(NC(=O)c2ccc(-c3ccc([N+](=O)[O-])cc3)o2)cc1OC,-23%,4%,-12%,15%,5%,·,
CC(=O)Nc1nc2ncc(C=O)nc2c(=O)[nH]1,·,-6%,·,·,·,·,
NNC(=O)c1cccc(S(=O)(=O)Nc2cccc(C(F)(F)F)c2)c1,0%,3%,4%,-22%,75%,·,
Cc1ccccc1NC1=C(Cl)C(=O)OC1OC(=O)c1ccco1 (stereo not given),16%,18%,?,-41%,-5%,·,
NC(=O)c1sc2nc3c(c(-c4ccco4)c2c1N)CCCC3,1%,-3%,?,-15%,0%,·,
Cc1nnc(NC(=O)c2cccc(F)c2)s1,-6%,-10%,-1%,1%,-1%,·,
Cc1cc(C)c2c(n1)sc1c(-c3ccccc3)c(C#N)c(N)nc12,-2%,4.5µM*,-22%,-26%,-2%[2.32 µM],2,
Clc1ccccc1-c1nc(-c2ccc(Br)o2)no1,-2%,-15%,-4%,-28%,8%,·,
CC(C)CC(=O)NC(NC(=S)Nc1sc2c(c1C#N)CCCC2)C(Cl)(Cl)Cl (stereo not given),-2%,7.1µM*,1%,-37%,52%,-12,PR8 titer=8.3
O=C(Nc1ccc(Cl)cc1)C1C2CCC3C(CCC21)C3(Cl)Cl (stereo not given),-18%,-55%,-8%,-49%,9%,·,
Cc1cccn2c(=O)cc(COc3ccc(NC(=O)c4cccc(F)c4)cc3)nc12,·,·,-4%,·,·,·,
CCCCN1C(=O)N(C)C2NC(=O)NC21 (stereo not given),8%,3%,-10%,-13%,5%,·,
CN(C)C(CNC(=O)c1cc(Br)ccc1Cl)c1ccco1 (stereo not given),9%,2µM*,-6%,2%,-12%,-15,
